In PubChem BioAssay:
For some assays here: Entries with a potency or affinity are not part of this list. Inconclusive results are not listed. Calls of active or inactive are those of the source.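 How the source made its calls, unless noted: active means a dose-response fit showing signal loss, with half-maximal concentration no higher than twice the top tested dose; inconclusive means flat fit between 30% and 70% signal loss, or poor fit; inactive means the rest.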

Experiments:
[1] = fungal growth arrest, C. neoformans – Alamar Blue, cherry-picks, dose response (AID 686998;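 active means falling signal with fitted half-maximal potency no higher than twice the top valid tested dose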)
[2] = C. neoformans lysis by adenylate kinase leakage – AK release luminescence, cherry-picks, dose response (AID 687000;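 active means fitted dose curve reaches 40% lysis signal rise at or below the highest valid concentration tested for that sample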;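 further: luminescent detection of adenylate kinase leaking from lysed yeast; 0% = median neutral control signal and 100% = double that signal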)
[3] = viability loss in HepG2 hepatoma cells – cell-based, cherry-picks, set 2, cytotoxicity control, dose response (AID 687002)
[4] = small molecules captured by biotinylated probe aFSTL3 – biochemical, small-molecule microarray, fluorescence 635/667, stem cell growth factor project, primary screen (AID 1064); conditions: higher = more signal;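 further: measures binding of the biotinylated anti-FSTL3 antibody to printed compounds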
[5] = binders from COS7 lysate, DM2A8 probe, primary screen, torsin A project, cell lysate, small-molecule microarray, fluorescence 635/667 (AID 1065); conditions: higher = more signal, COS7 lysate expressing mutant human TOR1A
[6] = small molecules captured by biotinylated probe aFGF2 – biochemical, small-molecule microarray, fluorescence 635/667, stem cell growth factor project, primary screen (AID 1067); conditions: higher = more signal;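 further: measures binding of biotinylated aFGF2 protein to printed compounds on slides; z-score merges feature fluorescence and signal-to-noise across triplicate slides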
[7] = small molecules captured by biotinylated probe aFGF10 – biochemical, small-molecule microarray, fluorescence 635/667, stem cell growth factor project, primary screen (AID 1071); conditions: higher = more signal;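 further: score merges 667 nm spot intensity and signal to noise from triplicate slides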
[8] = biological target: Neurogenic locus notch homolog protein 2 (Homo sapiens) (UniProt Q04721); assay: small molecules binding Notch2 protein – biochemical, small-molecule microarray, 635 nm fluorescence, stem cell growth factors, primary screen (AID 1073); conditions: higher = more signal
Neurogenic locus notch homolog protein 2 (Homo sapiens), sequence (Q04721 whole entry, looked up, canonical isoform): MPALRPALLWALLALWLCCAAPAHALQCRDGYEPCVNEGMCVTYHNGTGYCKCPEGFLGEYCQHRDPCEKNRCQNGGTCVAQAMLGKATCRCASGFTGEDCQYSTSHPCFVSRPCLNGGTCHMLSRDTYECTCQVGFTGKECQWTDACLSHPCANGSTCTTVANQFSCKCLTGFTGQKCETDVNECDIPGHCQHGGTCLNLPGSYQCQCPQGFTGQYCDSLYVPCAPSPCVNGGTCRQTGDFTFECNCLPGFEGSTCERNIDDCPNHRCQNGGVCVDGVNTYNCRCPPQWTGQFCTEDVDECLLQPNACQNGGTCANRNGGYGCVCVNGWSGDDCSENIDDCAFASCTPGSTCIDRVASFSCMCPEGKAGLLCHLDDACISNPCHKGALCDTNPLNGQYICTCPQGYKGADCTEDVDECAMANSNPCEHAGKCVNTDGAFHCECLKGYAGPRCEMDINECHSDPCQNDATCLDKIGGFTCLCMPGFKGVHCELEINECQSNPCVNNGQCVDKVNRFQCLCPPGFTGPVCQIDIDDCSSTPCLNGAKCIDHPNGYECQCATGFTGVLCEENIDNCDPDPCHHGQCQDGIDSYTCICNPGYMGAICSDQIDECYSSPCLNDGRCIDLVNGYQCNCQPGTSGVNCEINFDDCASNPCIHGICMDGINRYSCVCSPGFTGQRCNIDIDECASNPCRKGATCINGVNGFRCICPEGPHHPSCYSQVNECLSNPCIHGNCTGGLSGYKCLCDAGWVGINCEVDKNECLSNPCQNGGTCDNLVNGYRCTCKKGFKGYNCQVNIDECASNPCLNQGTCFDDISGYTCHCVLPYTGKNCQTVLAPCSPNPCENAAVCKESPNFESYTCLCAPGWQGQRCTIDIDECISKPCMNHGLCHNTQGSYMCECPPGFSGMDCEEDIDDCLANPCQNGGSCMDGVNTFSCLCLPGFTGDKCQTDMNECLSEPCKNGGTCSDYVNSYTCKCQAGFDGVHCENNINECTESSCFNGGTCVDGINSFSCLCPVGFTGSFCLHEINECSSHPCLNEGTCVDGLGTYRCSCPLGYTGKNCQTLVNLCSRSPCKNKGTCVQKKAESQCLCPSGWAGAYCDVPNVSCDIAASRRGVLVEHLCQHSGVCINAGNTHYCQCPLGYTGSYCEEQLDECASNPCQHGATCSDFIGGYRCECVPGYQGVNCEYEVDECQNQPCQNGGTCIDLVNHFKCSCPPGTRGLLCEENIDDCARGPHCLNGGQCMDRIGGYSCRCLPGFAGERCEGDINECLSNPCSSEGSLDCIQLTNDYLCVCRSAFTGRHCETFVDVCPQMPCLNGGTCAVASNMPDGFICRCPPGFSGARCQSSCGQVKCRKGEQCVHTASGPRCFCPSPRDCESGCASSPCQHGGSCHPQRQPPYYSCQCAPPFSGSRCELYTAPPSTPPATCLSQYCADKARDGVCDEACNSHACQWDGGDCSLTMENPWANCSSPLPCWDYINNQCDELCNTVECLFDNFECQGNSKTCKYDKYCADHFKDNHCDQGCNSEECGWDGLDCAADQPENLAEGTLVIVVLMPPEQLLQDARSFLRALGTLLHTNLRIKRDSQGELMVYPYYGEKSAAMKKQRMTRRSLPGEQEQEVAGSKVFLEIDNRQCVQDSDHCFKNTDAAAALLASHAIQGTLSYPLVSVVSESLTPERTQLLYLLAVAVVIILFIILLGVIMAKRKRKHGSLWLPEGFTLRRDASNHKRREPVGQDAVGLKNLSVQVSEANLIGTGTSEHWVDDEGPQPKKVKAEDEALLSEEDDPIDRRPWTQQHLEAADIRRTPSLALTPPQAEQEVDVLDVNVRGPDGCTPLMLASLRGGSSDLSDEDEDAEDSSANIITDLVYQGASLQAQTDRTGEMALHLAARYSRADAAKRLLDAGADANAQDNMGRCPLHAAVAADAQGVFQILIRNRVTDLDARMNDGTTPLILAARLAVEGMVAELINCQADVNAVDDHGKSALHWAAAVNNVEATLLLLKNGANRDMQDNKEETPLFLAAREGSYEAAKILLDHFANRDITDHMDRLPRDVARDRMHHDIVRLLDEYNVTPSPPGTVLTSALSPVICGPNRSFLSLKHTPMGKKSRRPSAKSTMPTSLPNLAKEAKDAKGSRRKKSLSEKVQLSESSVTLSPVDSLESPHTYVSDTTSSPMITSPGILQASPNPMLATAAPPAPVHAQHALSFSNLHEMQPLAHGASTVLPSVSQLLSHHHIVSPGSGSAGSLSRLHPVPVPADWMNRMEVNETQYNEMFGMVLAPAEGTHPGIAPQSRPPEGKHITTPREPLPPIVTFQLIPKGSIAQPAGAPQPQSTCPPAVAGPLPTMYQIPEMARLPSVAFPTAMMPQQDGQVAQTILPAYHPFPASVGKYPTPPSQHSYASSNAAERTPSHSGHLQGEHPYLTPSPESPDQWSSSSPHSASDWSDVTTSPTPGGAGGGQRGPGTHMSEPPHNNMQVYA

[9] = biological target: Pro-neuregulin-1, membrane-bound isoform (Homo sapiens) (UniProt Q02297); assay: small molecules binding neuregulin-1 protein – biochemical, small-molecule microarray, fluorescence 635/667, psychiatric disease protein project, primary screen (AID 1075); conditions: NRG1 binding, 635 nm fluorescence, higher = more signal;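 further: score combines 667 nm spot fluorescence with signal to noise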
Pro-neuregulin-1, membrane-bound isoform (Homo sapiens), sequence (Q02297 whole entry, looked up, the tested form may be a part, canonical isoform): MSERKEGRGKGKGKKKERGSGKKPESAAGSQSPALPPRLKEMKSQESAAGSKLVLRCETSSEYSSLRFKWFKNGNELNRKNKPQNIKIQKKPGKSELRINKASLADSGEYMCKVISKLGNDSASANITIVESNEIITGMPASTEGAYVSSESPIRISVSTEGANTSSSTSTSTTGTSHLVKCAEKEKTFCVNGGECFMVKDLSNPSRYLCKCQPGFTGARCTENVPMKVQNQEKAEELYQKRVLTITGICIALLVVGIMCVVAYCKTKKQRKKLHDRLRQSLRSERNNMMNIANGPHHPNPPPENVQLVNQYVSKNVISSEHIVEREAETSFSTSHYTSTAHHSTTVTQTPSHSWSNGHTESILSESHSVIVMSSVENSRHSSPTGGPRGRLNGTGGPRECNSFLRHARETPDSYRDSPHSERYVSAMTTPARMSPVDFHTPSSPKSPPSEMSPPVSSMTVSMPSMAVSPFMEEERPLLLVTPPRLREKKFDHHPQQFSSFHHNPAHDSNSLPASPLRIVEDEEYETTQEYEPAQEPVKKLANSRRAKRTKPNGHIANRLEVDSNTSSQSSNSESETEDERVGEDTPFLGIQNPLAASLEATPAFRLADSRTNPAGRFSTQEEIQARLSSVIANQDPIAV

[10] = test system: Neuregulin-1 EGF-like domain; assay: small molecules binding NRG1 EGF domain – biochemical, small-molecule microarray, 635 nm fluorescence, primary screen (AID 1081); conditions: higher = more signal;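 further: binding of the protein to compounds printed on small-molecule microarray slides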
[11] = FRG1 expression reporter modulators in myotubes – cell-based, C2C12 myotubes, firefly/Renilla luciferase, luminescence, FRG1 inhibition for FSHD, primary screen (AID 1084); conditions: FRG1 promoter luciferase, higher = more signal, called active from +8 up or from −8 down
[12] = small molecules captured by biotinylated probe aFST – biochemical, small-molecule microarray, fluorescence 635/667, stem cell growth factor project, primary screen (AID 1086); conditions: higher = more signal;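 further: score merges 667 nm fluorescence with signal-to-noise of each printed compound spot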
[13] = binders of probe aHhip on microarray, primary screen, stem cell growth factor project, biochemical, small-molecule microarray, fluorescence 635/667 (AID 1087); conditions: higher = more signal;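 further: score merges spot fluorescence at 667nm with spot signal to noise ratio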
[14] = test system: PRMT1 (protein arginine N-methyltransferase 1); assay: small molecules binding arginine methyltransferase PRMT1 – biochemical, small-molecule microarray, 635 nm fluorescence, primary screen (AID 1088); conditions: higher = more signal;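 further: binding of Prmt1 protein to compounds spotted on small-molecule microarray slides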
[15] = growth effects on S. cerevisiae YJM789 – YJM789 clinical isolate, OD600, 24 h, basal, primary screen (AID 1089); conditions: higher = more signal, called active from +8 up or from −8 down;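 further: growth of clinical yeast isolate S. cerevisiae YJM 789 seeded 1000 cells per well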
[16] = S. pombe growth modifiers, basal conditions – strain 972, OD600, 24 h, no modulator, primary screen (AID 1090);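 further: basal condition with compound alone and no growth modifier present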; conditions: S. pombe 972 growth, higher = more signal, called active from +8 up or from −8 down
[17] = budding yeast growth modifiers under rapamycin – strain BY4716, OD600, 96 h, primary screen (AID 1091); conditions: S. cerevisiae BY4716 + rapamycin, higher = more signal, called active from +8 up or from −8 down
[18] = biological target: Torsin-1A-interacting protein 2 (Homo sapiens) (UniProt Q8NFQ8); assay: small molecules binding lysate-expressed LULL1 – cell lysate, human LULL1 lysate, 635/667 nm fluorescence, primary screen (AID 1092); conditions: small-molecule microarray, hLULL1 lysate binding, 635 nm fluorescence; higher = more signal;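 further: probe is lysate of COS7 cells overexpressing human LULL1; score merges per-feature 667 nm fluorescence with signal-to-noise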
Torsin-1A-interacting protein 2 (Homo sapiens), sequence (Q8NFQ8 whole entry, looked up): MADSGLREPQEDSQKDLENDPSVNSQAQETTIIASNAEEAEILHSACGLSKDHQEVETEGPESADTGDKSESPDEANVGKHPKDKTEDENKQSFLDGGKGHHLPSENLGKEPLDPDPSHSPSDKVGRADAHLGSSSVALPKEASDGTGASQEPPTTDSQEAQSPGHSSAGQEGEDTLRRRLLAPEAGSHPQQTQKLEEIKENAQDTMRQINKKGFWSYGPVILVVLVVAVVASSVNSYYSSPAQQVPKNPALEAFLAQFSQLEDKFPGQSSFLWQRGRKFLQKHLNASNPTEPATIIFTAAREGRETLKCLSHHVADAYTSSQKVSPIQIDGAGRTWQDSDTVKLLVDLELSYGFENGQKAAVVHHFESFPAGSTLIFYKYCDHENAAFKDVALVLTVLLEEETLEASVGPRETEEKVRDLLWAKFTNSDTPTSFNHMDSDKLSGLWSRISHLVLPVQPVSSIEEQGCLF

[19] = optical density change of DRC41 E. coli – strain DRC41, OD650, 24 h, E. coli filamentation project, primary screen (AID 1093);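 further: MC1000 strain lacking acrAB efflux and sulA so SOS filamentation is blocked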; conditions: E. coli DRC41 growth, higher = more signal, called active from +8 up or from −8 down
[20] = probe aLefty2 binding to arrayed compounds – biochemical, biotinylated probe, 635/667 nm fluorescence, primary screen (AID 1094); conditions: small-molecule microarray, higher = more signal;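 further: score merges spot fluorescence near 667 nm with spot signal-to-noise ratio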

## CCCC#Cc1ccc2c(c1)O[C@H](CN(C)CCC)[C@H](C)CN([C@@H](C)CO)S2(=O)=O
[1]
  outcome: inactive
[2]
  outcome: inactive
[3]
  outcome: inactive

## C=CCN1C(=O)[C@]2(O[C@H](CCn3cc([C@H](O)c4ccccc4)nn3)[C@@H]([Si](C)(C)c3ccc(OC)cc3)[C@@H]2C)c2cc(N3CCOC3=O)ccc21
[4]
  composite z-score: 0.264
[5]
  composite z-score: 0.443
[6]
  composite z-score: -0.154
[7]
  composite z-score: -0.213
[8]
  composite z-score: -0.74
[9]
  composite z-score: 0.579
[10]
  composite z-score: 1.16
[11]
  z-score: -2.7 (inactive)
[12]
  composite z-score: -0.297
[13]
  composite z-score: -0.0128
[14]
  composite z-score: 1.37
[15]
  z-score: 0.326 (inactive)
[16]
  z-score: 0.155 (inactive)
[17]
  z-score: 4.47 (inactive)
[18]
  composite z-score: 1.41
[19]
  z-score: 1.75 (inactive)
[20]
  composite z-score: -0.23

## CCOc1ccc(C(=O)NC(=S)Nc2ccccc2N2CCC(C)CC2)cc1[N+](=O)[O-]
[1]
  outcome: inactive
[2]
  outcome: inactive
[3]
  outcome: inactive

## CC(C)NC(=O)[C@@H]1c2ccccc2C(=O)N(Cc2cc(F)cc(C(F)(F)F)c2)[C@H]1c1ccc(CO)cc1
[4]
  composite z-score: 1.02
[5]
  composite z-score: -0.197
[6]
  composite z-score: -0.141
[7]
  composite z-score: -1.12
[8]
  composite z-score: -0.636
[9]
  composite z-score: 0.433
[10]
  composite z-score: 0.844
[11]
  z-score: 0.842 (inactive)
[12]
  composite z-score: 0.136
[13]
  composite z-score: -0.149
[14]
  composite z-score: -0.305
[15]
  z-score: -0.354 (inactive)
[16]
  z-score: -0.92 (inactive)
[17]
  z-score: -1.17 (inactive)
[18]
  composite z-score: 2.48
[19]
  z-score: 1.52 (inactive)
[20]
  composite z-score: 0.0071

## CC(C)CCC[C@@H](C)[C@H]1CC[C@@]2(C)C3=C(CC[C@]12C)[C@@]1(C)CC[C@H](OC(=O)CCl)C(C)(C)C1CC3 (some centres undefined)
[4]
  composite z-score: -0.503
[5]
  composite z-score: 0.331
[6]
  composite z-score: -0.0787
[7]
  composite z-score: 0.422
[8]
  composite z-score: 0.753
[9]
  composite z-score: 0.0429
[10]
  composite z-score: 0.59
[11]
  z-score: -0.0513 (inactive)
[12]
  composite z-score: 0.104
[13]
  composite z-score: -0.0237
[14]
  composite z-score: -0.132
[15]
  z-score: -0.0688 (inactive)
[16]
  z-score: -0.178 (inactive)
[17]
  z-score: -0.208 (inactive)
[18]
  composite z-score: 0.424
[19]
  z-score: 3.26 (inactive)
[20]
  composite z-score: -0.145

## O=C1O[C@H](c2ccccc2)[C@H](c2ccccc2)N2[C@H]1[C@@H](C(=O)NC[C@H](O)c1ccccc1)[C@]1(C(=O)Nc3ccc(C#CC4(O)CCCCCC4)cc31)[C@H]2c1ccc(O)cc1
[4]
  composite z-score: 0.0879
[5]
  composite z-score: 0.705
[6]
  composite z-score: -0.0529
[7]
  composite z-score: 0.676
[8]
  composite z-score: 1.47
[9]
  composite z-score: 1.62
[10]
  composite z-score: 1.34
[11]
  z-score: -0.0847 (inactive)
[12]
  composite z-score: 0.837
[13]
  composite z-score: 0.131
[14]
  composite z-score: 1.58
[15]
  z-score: -0.307 (inactive)
[16]
  z-score: -1.14 (inactive)
[17]
  z-score: 0.393 (inactive)
[18]
  composite z-score: 1.41
[19]
  z-score: 1.69 (inactive)
[20]
  composite z-score: 0.113
